Measurements as given in PubChem BioAssay AID1159580 (chemical genetic matrix, 2015).
Several values for one entry are separate records, joined by “and”; a condition that tells them apart may be missing. Equal entries are not always repeated. In all, about 5,500 compounds went through this assay and about 2,000 (36%) were called active. Another 18% or so got no clear call; they are omitted. Rule as the data show it: active = normalized growth mostly below about 0.91 (no sharp cut-off); inconclusive = no clear call, values can overlap the other calls; inactive = mostly above about 0.92. The list shows a part of the results.

Assay: chemical genetic growth profiling, strain panel (AID 1159580);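 also: tested at 20 µM; growth read once vehicle control cultures reached saturation at 30 °C; 1 = growth at the plate median or of vehicle wells; lower values mean less growth of the strain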
Conditions: growth OD

Measured: normalized growth

CC(C)NCC(O)COc1cccc2[nH]ccc12 (stereo not given)
inactive: S. cerevisiae deletion strains, locus YJR075W, strain HOC1, active compounds read low 1.01 | S. cerevisiae deletion strains, locus YKL009W, strain mrt4, active compounds read low 0.966 | S. cerevisiae deletion strains, locus YKL068W, active compounds read low 0.984 | S. cerevisiae deletion strains, locus YKL085W, strain MDH1 (second series), active compounds read low 0.968 | S. cerevisiae deletion strains, locus YKL085W, strain MDH1, active compounds read low 0.968 | S. cerevisiae deletion strains, locus YKL160W, strain elf1, active compounds read low 1 | S. cerevisiae deletion strains, locus YKL190W, strain CNB1, active compounds read low 0.993 | S. cerevisiae deletion strains, locus YKR001C, strain vps1, active compounds read low 0.988 | S. cerevisiae deletion strains, locus YKR026C, strain gcn3, active compounds read low 0.966 | S. cerevisiae deletion strains, locus YKR091W, strain srl3, active compounds read low 0.992 | S. cerevisiae deletion strains, locus YLL026W, active compounds read low 0.983 | S. cerevisiae deletion strains, locus YLL041C, strain sdh2, active compounds read low 0.983 | S. cerevisiae deletion strains, locus YLR027C, strain aat2, active compounds read low 0.985 | S. cerevisiae deletion strains, locus YLR039C, strain RIC1, active compounds read low 0.962 | S. cerevisiae deletion strains, locus YLR058C, strain SHM2, active compounds read low 0.996 | S. cerevisiae deletion strains, locus YLR102C, strain apc9, active compounds read low 0.988 | S. cerevisiae deletion strains, locus YLR113W, strain HOG1, active compounds read low 0.987 | S. cerevisiae deletion strains, locus YLR221C, strain rsa3, active compounds read low 0.994 | S. cerevisiae deletion strains, locus YLR258W, strain gsy2, active compounds read low 0.981 | S. cerevisiae deletion strains, locus YLR262C, strain YPT6 (second series), active compounds read low 0.994 | S. cerevisiae deletion strains, locus YLR262C, strain YPT6, active compounds read low 0.966 | S. cerevisiae deletion strains, locus YLR268W, strain sec22, active compounds read low 0.953 | S. cerevisiae deletion strains, locus YLR320W, strain mms22, active compounds read low 0.977 | S. cerevisiae deletion strains, locus YLR330W, strain CHS5, active compounds read low 0.978 | S. cerevisiae deletion strains, locus YLR342W, strain FKS1 (second series), active compounds read low 0.994 | S. cerevisiae deletion strains, locus YLR342W, strain FKS1, active compounds read low 0.996 | S. cerevisiae deletion strains, locus YLR357W, strain rsc2, active compounds read low 0.952 | S. cerevisiae deletion strains, locus YLR370C, strain arc18, active compounds read low 0.974 | S. cerevisiae deletion strains, locus YLR371W, strain rom2, active compounds read low 0.97 | S. cerevisiae deletion strains, locus YLR384C, strain iki3, active compounds read low 0.992 | S. cerevisiae deletion strains, locus YLR418C, strain cdc73, active compounds read low 1 | S. cerevisiae deletion strains, locus YML016C, strain PPZ1, active compounds read low 0.995 | S. cerevisiae deletion strains, locus YML032C, strain rad52, active compounds read low 0.984 | S. cerevisiae deletion strains, locus YML120C, strain ndi1, active compounds read low 0.976 | S. cerevisiae deletion strains, locus YML124C, strain tub3, active compounds read low 0.989 | S. cerevisiae deletion strains, locus YMR058W, strain fet3, active compounds read low 0.977 | S. cerevisiae deletion strains, locus YMR078C, strain ctf18, active compounds read low 0.981 | S. cerevisiae deletion strains, locus YMR125W, strain sto1, active compounds read low 0.953 | S. cerevisiae deletion strains, locus YMR129W, active compounds read low 0.974 | S. cerevisiae deletion strains, locus YMR205C, strain PFK2, active compounds read low 0.968 | S. cerevisiae deletion strains, locus YMR223W, strain ubp8, active compounds read low 1.03 | S. cerevisiae deletion strains, locus YMR231W, strain pep5, active compounds read low 0.984 | S. cerevisiae deletion strains, locus YMR263W, strain SAP30, active compounds read low 0.985 and 1 and 0.998 | S. cerevisiae deletion strains, locus YMR307W, strain GAS1, active compounds read low 1 and 0.998 | S. cerevisiae deletion strains, locus YNL067W, strain RPL9B, active compounds read low 0.992 | S. cerevisiae deletion strains, locus YNL071W, strain lat1, active compounds read low 0.982 | S. cerevisiae deletion strains, locus YNL128W, strain TEP1, active compounds read low 0.986 | S. cerevisiae deletion strains, locus YNL153C, strain GIM3, active compounds read low 1.01 | S. cerevisiae deletion strains, locus YNL175C, strain NOP13, active compounds read low 0.995 and 1.02 | S. cerevisiae deletion strains, locus YNL183C, strain NPR1, active compounds read low 0.955 | S. cerevisiae deletion strains, locus YNL197C, strain WHI3, active compounds read low 0.986 and 1.02 | S. cerevisiae deletion strains, locus YNL209W, strain ssb2, active compounds read low 0.99 | S. cerevisiae deletion strains, locus YNL224C, strain SQS1, active compounds read low 0.992 and 0.996 | S. cerevisiae deletion strains, locus YNL233W, strain BNI4, active compounds read low 0.995 | S. cerevisiae deletion strains, locus YNL248C, strain rpa49, active compounds read low 1 | S. cerevisiae deletion strains, locus YNL250W, strain rad50, active compounds read low 0.986 | S. cerevisiae deletion strains, locus YNL271C, strain bni1, active compounds read low 0.993 | S. cerevisiae deletion strains, locus YNL298W, strain CLA4, active compounds read low 0.977 | S. cerevisiae deletion strains, locus YNL307C, strain MCK1, active compounds read low 0.982 | S. cerevisiae deletion strains, locus YNL322C, strain KRE1 (second series), active compounds read low 0.994 | S. cerevisiae deletion strains, locus YNL322C, strain KRE1, active compounds read low 0.995 and 0.991 and 1.02 | S. cerevisiae deletion strains, locus YNR049C, strain mso1, active compounds read low 0.975 | S. cerevisiae deletion strains, locus YNR052C, strain pop2, active compounds read low 0.967 | S. cerevisiae deletion strains, locus YOL006C, strain TOP1, active compounds read low 1.04 | S. cerevisiae deletion strains, locus YOL012C, strain htz1 0.915 | S. cerevisiae deletion strains, locus YOL147C, strain pex11, active compounds read low 0.992 | S. cerevisiae deletion strains, locus YOR001W, strain rrp6, active compounds read low 0.994 | S. cerevisiae deletion strains, locus YOR061W, strain CKA2, active compounds read low 0.996 | S. cerevisiae deletion strains, locus YOR069W, strain VPS5, active compounds read low 0.991 | S. cerevisiae deletion strains, locus YOR070C, strain gyp1, active compounds read low 0.981 | S. cerevisiae deletion strains, locus YOR080W, strain dia2, active compounds read low 0.983 | S. cerevisiae deletion strains, locus YOR083W, strain WHI5 (second series), active compounds read low 1.02 and 0.995 | S. cerevisiae deletion strains, locus YOR083W, strain WHI5, active compounds read low 1.01 | S. cerevisiae deletion strains, locus YOR106W, strain vam3, active compounds read low 1 | S. cerevisiae deletion strains, locus YOR136W, strain idh2, active compounds read low 0.995 | S. cerevisiae deletion strains, locus YOR144C, strain elg1, active compounds read low 0.992 | S. cerevisiae deletion strains, locus YOR184W, strain ser1, active compounds read low 0.988 | S. cerevisiae deletion strains, locus YOR231W, strain MKK1, active compounds read low 1 | S. cerevisiae deletion strains, locus YOR265W, strain rbl2, active compounds read low 0.982 | S. cerevisiae deletion strains, locus YOR270C, strain vph1, active compounds read low 0.973 | S. cerevisiae deletion strains, locus YOR290C, strain snf2, active compounds read low 0.963 | S. cerevisiae deletion strains, locus YOR316C, strain cot1, active compounds read low 0.98 | S. cerevisiae deletion strains, locus YPL051W, strain arl3, active compounds read low 0.996 | S. cerevisiae deletion strains, locus YPL055C, strain LGE1, active compounds read low 1.01 and 0.998 | S. cerevisiae deletion strains, locus YPL078C, strain atp4, active compounds read low 0.989 | S. cerevisiae deletion strains, locus YPL106C, strain sse1, active compounds read low 0.979 | S. cerevisiae deletion strains, locus YPL240C, strain hsp82, active compounds read low 0.98 | S. cerevisiae deletion strains, locus YPL241C, strain CIN2, active compounds read low 0.991 and 0.996 | S. cerevisiae deletion strains, locus YPL256C, strain CLN2, active compounds read low 0.99 | S. cerevisiae deletion strains, locus YPR119W, strain clb2, active compounds read low 0.981 | S. cerevisiae deletion strains, locus YPR141C, strain kar3, active compounds read low 0.993 | S. cerevisiae deletion strains, locus YPR163C, strain tif3, active compounds read low 0.984 | S. cerevisiae deletion strains, locus YPR167C, strain met16, active compounds read low 0.977 | S. cerevisiae deletion strains, strain wtn01, active compounds read low 0.985 | S. cerevisiae strains, strain wild type, active compounds read low 1
